# Reference: PubChem BioAssay (EPA / NIEHS)
# Active and inactive are the calls of the source. The calls were made as follows: active = hit-call score of the fitted dose curve at least 0.9, where 1 is the maximum; inactive = score below 0.9.
# Read-out: Apoptosis regulator Bcl-2 (Homo sapiens) (UniProt P10415)
# Assay: LTEA_HepaRG_BCL2: Life Technologies and Expression Analysis (LTEA) Assay for Bcl-2 gene using HepaRG (AID 2283475)
# Settings: mRNA level, 48 h; actives raise or lower the signal
# How it was run: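 qRT-PCR of BCL2 transcript, normalized to three housekeeping genes (ACTB, GAPDH, POLR2A), after 48 h chemical exposure of HepaRG cells; concentrations top 100 uM with half-log dilutions, 0.5% DMSO vehicle, duplicates; changes up or down fitted relative to vehicle.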
# Sequence of Apoptosis regulator Bcl-2 (Homo sapiens) (P10415 whole entry, looked up): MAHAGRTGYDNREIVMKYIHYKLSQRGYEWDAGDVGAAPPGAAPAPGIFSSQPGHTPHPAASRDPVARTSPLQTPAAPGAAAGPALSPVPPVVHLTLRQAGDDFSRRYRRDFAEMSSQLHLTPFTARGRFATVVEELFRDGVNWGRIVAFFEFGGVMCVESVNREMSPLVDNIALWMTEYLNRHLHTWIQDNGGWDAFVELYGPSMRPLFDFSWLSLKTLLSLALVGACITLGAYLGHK
SMILES,AC50,outcome
CCCCC(O)(Cn1cncn1)c1ccc(Cl)cc1Cl (stereo not given),59.5 µM (active),
CC(C)N1C(=O)c2ccccc2NS1(=O)=O,,inactive
O=C(Nc1ccccc1-c1ccc(Cl)cc1)c1cccnc1Cl,,inactive
N#CN=C1SCCN1Cc1ccc(Cl)nc1,,inactive
CCNC(=O)NC(=O)C(C#N)=NOC,,inactive
Cc1c(COC(=O)[C@@H]2[C@H](/C=C(\Cl)C(F)(F)F)C2(C)C)cccc1-c1ccccc1,,inactive
C=C(C)CN(CC)c1c([N+](=O)[O-])cc(C(F)(F)F)cc1[N+](=O)[O-],,inactive
CC(C)C1(C)N=C(c2ncccc2C(=O)O)NC1=O (stereo not given),,inactive
CCCC(=NOCC)C1=C(O)CC(CC(C)SCC)CC1=O (stereo not given),,inactive
O=C1C2CC=CCC2C(=O)N1SC(Cl)(Cl)Cl (stereo not given),,inactive
COCc1cnc(C2=NC(C)(C(C)C)C(=O)N2)c(C(=O)O)c1 (stereo not given),,inactive
Cc1nc(N(C)C)nc(OC(=O)N(C)C)c1C,,inactive
CC(C)N1C(=O)N(c2ccccc2)CSC1=NC(C)(C)C,78.7 µM (active),
Clc1cccc(C(Cl)(Cl)Cl)n1,,inactive
CC1(C)CON(Cc2ccccc2Cl)C1=O,,inactive
CN/C(=N\[N+](=O)[O-])NCc1cnc(Cl)s1,,inactive
Cc1ccc(N=CN(C)C=Nc2ccc(C)cc2C)c(C)c1,,inactive
CCN(CC)c1nc(C)cc(OP(=S)(OC)OC)n1,,inactive

SMILES,AC50,outcome
COCC(C)N(C(=O)CCl)c1c(C)csc1C (stereo not given),,inactive
CCOc1nc(C(Cl)(Cl)Cl)ns1,1.51 µM (active),
CCC(C)n1c(=O)[nH]c(C)c(Br)c1=O (stereo not given),,inactive
Nc1cnn(-c2ccccc2)c(=O)c1Cl,,inactive
N#Cc1c(Cl)cccc1Cl,,inactive
CCN(CC)C(=O)C(C)Oc1cccc2ccccc12 (stereo not given),,inactive
CC1(C)C(C(=O)OC(C#N)c2cccc(Oc3ccccc3)c2)C1(C)C (stereo not given),,inactive
CC(C)Nc1nc(Cl)nc(NC(C)C)n1,,inactive
Cn1c(-c2ccccc2)cc(-c2ccccc2)[n+]1C,13.3 µM (active),
CCCN(CC)CC1COC2(CCC(C(C)(C)C)CC2)O1 (stereo not given),,inactive
CCNP(=S)(OC)O/C(C)=C/C(=O)OC(C)C (stereo not given),,inactive
CS(=O)(=O)c1ccc(C(=O)C2C(=O)CCCC2=O)c([N+](=O)[O-])c1,,inactive
COP(=S)(OC)Oc1ccc([N+](=O)[O-])c(C)c1,,inactive
COC(=O)NC(=S)Nc1ccccc1NC(=S)NC(=O)OC,,inactive
COc1cc(Cl)c(OC)cc1Cl,,inactive
CC(C)(C)C(=O)C(Oc1ccc(Cl)cc1)n1cncn1 (stereo not given),,inactive
CCCCOCN(C(=O)CCl)c1c(CC)cccc1CC,,inactive
